Laboratory results taken from PubChem BioAssay (EPA / NIEHS).
Activity calls are given as the source filed them. Rule for the calls: active = hit-call score of the fitted dose curve at least 0.9, where 1 is the maximum; inactive = score below 0.9.

Legend:
Conditions in all cases: mRNA level, 48 h; actives raise or lower the signal
[1] = read-out: ATP-citrate lyase (ACLY), ACLY (gene 47); assay: LTEA_HepaRG_ACLY: Life Technologies and Expression Analysis (LTEA) Assay for ATP-citrate lyase (ACLY) using HepaRG (AID 2283466)
Outline: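 ACLY mRNA quantified by qRT-PCR on Fluidigm arrays against three housekeeping genes, after 48 h chemical treatment of HepaRG cells (top concentration 100 uM, half-log steps, 0.5% DMSO vehicle). Up- or down-regulation fitted relative to DMSO.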

[2] = read-out: Peroxisomal acyl-coenzyme A oxidase 1 (ACOX1) gene, ACOX1 (gene 51); assay: LTEA_HepaRG_ACOX1: Life Technologies and Expression Analysis (LTEA) Assay for Peroxisomal acyl-coenzyme A oxidase 1 (ACOX1) gene using HepaRG (AID 2283467)
Outline: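 ACOX1 transcript levels were quantified by TaqMan qRT-PCR against three housekeeping genes after 48 h chemical exposure of differentiated human HepaRG cells. Exposure used eight half-log steps topping at 100 uM, 0.5% DMSO vehicle, in duplicate. Bidirectional curve fits were made relative to DMSO.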

[3] = read-out: Alkaline Phosphatase, Placental (ALPP) gene, ALPP (gene 250); assay: LTEA_HepaRG_ALPP: Life Technologies and Expression Analysis (LTEA) Assay for Alkaline Phosphatase, Placental (ALPP) gene using HepaRG (AID 2283468);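 for AC50: differentiated human HepaRG liver cells in serum-free induction medium; ALPP transcript by TaqMan qRT-PCR normalized to ACTB GAPDH and POLR2A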
Outline: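 Using human liver HepaRG cells, chemicals are tested in duplicate over 48 h at half-log concentrations topping at 100 uM; phenobarbital 1 mM serves as induction control. ALPP mRNA change by qRT-PCR, bidirectional fit against vehicle.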

[4] = read-out: Bcl-2 (BAD) gene, BAD (gene 572); assay: LTEA_HepaRG_BAD: Life Technologies and Expression Analysis (LTEA) Assay for Bcl-2 (BAD) gene using HepaRG (AID 2283469)
Outline: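 Read-out: qRT-PCR of BAD mRNA, normalized to three housekeeping genes. Human HepaRG cultures got 48 h chemical exposure in 0.5% DMSO, duplicate eight-point half-log series topping at 100 uM. Gain or loss of signal fitted versus DMSO vehicle.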

[5] = read-out: Bcl-2 (BAX) gene, BAX (gene 581); assay: LTEA_HepaRG_BAX: Life Technologies and Expression Analysis (LTEA) Assay for Bcl-2 (BAX) gene using HepaRG (AID 2283470)
Outline: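 Cells were thawed, plated for 48 h, moved to serum-free induction medium and dosed for 48 h (highest concentration 100 uM, half-log steps, 0.5% DMSO). Total RNA was then analysed for BAX expression by qRT-PCR.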

[6] = read-out: adenosine kinase (ADK) gene, ADK (gene 132); assay: LTEA_HepaRG_ADK: Life Technologies and Expression Analysis (LTEA) Assay for adenosine kinase (ADK) gene using HepaRG (AID 2283471)
Outline: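 HepaRG (human liver), 48 h chemical exposure, 8-pt half-log series, top 100 uM, 0.5% DMSO vehicle. Readout: ADK mRNA by qRT-PCR vs housekeeping genes; bidirectional curve fit relative to DMSO baseline.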

[7] = read-out: Alpha-fetoprotein (AFP) gene, AFP (gene 174); assay: LTEA_HepaRG_AFP: Life Technologies and Expression Analysis (LTEA) Assay for Alpha-fetoprotein (AFP) gene using HepaRG (AID 2283472);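 for AC50: AFP transcript by TaqMan qRT-PCR normalized to ACTB GAPDH and POLR2A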
Outline: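 Chemicals were tested on differentiated HepaRG cells for 48 hours at eight concentrations up to 100 uM, with 0.5% DMSO as vehicle. AFP expression was then quantified by qRT-PCR and analyzed for gain or loss relative to DMSO.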

BCL2L11 (gene 10018) = assay: LTEA_HepaRG_BCL2L11: Life Technologies and Expression Analysis (LTEA) Assay for Bcl-2 (BCL2L11) gene using HepaRG (AID 2283473)
Outline: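 Human hepatic HepaRG cultures are treated 48 h with test chemicals (maximum 100 uM, 0.5% DMSO vehicle). Expression of BCL2L11 is measured by qRT-PCR against ACTB, GAPDH and POLR2A, with activity in either direction scored relative to vehicle.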

[8] = read-out: Apolipoprotein A-V (APOA5) gene, APOA5 (gene 116519); assay: LTEA_HepaRG_APOA5: Life Technologies and Expression Analysis (LTEA) Assay for Apolipoprotein A-V (APOA5) gene using HepaRG (AID 2283474)
Outline: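 Concentration-response of APOA5 expression in HepaRG: eight half-log doses to 100 uM, 48 h, qRT-PCR normalized to ACTB/GAPDH/POLR2A, bidirectional fitting with 0.5% DMSO as baseline.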

[9] = read-out: Apoptosis regulator Bcl-2 (Homo sapiens) (UniProt P10415); assay: LTEA_HepaRG_BCL2: Life Technologies and Expression Analysis (LTEA) Assay for Bcl-2 gene using HepaRG (AID 2283475);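 note: BCL2 transcript by TaqMan qRT-PCR normalised to ACTB GAPDH and POLR2A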
Outline: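 Plated human HepaRG cells are exposed to test chemicals for 48 h across eight concentrations from 100 uM downward in half-log steps (0.5% DMSO). BCL2 expression is then measured by qRT-PCR with housekeeping normalisation and fitted bidirectionally against vehicle.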

Chain of Apoptosis regulator Bcl-2 (Homo sapiens) (P10415 whole entry, looked up): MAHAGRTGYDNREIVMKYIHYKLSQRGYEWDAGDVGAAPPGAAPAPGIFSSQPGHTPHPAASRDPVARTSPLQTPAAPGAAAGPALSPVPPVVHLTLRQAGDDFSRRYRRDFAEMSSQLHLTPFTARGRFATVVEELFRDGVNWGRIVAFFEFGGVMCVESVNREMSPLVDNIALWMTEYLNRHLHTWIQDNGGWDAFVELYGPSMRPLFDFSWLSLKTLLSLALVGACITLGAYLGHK

SMILES	outcome [1]	outcome [2]	outcome [3]	outcome [4]	outcome [5]	outcome [6]	outcome [7]	AC50 (BCL2L11 (gene 10018))	outcome [8]	outcome [9]	AC50 [7]	outcome (BCL2L11 (gene 10018))	AC50 [3]	AC50 [5]	AC50 [1]	AC50 [2]	AC50 [8]	AC50 [9]	AC50 [6]
CN(C)C(=O)Nc1cccc(C(F)(F)F)c1	inactive	inactive	inactive	inactive	inactive	inactive	inactive	50 µM (active)	inactive	inactive	–	–	–	–	–	–	–	–	–
CCOP(=S)(OCC)Oc1ccc([N+](=O)[O-])cc1	inactive	inactive	inactive	inactive	inactive	inactive	–	–	inactive	inactive	2.4 µM (active)	inactive	–	–	–	–	–	–	–
CCC(=NOC/C=C/Cl)C1=C(O)CC(C2CCOCC2)CC1=O (configuration not stated)	inactive	inactive	inactive	inactive	inactive	inactive	inactive	–	inactive	inactive	–	inactive	–	–	–	–	–	–	–
N#CSCSC#N	inactive	inactive	–	inactive	–	inactive	–	78.8 µM (active)	inactive	inactive	80.2 µM (active)	–	12.5 µM (active)	50 µM (active)	–	–	–	–	–
CCCCOC(=O)c1ccccc1C(=O)O	inactive	inactive	inactive	inactive	inactive	inactive	inactive	–	inactive	inactive	–	inactive	–	–	–	–	–	–	–
C#CCC1=C(C)C(OC(=O)C2C(C=C(C)C)C2(C)C)CC1=O (configuration not stated)	inactive	inactive	inactive	inactive	inactive	inactive	–	–	inactive	inactive	81.1 µM (active)	inactive	–	–	–	–	–	–	–
O=c1ccc(=O)[nH][nH]1	inactive	inactive	inactive	inactive	inactive	inactive	inactive	–	inactive	inactive	–	inactive	–	–	–	–	–	–	–
CNC(=O)Oc1cccc2c1OC(C)(C)O2	inactive	inactive	inactive	inactive	inactive	inactive	inactive	–	inactive	inactive	–	inactive	–	–	–	–	–	–	–
COc1cccc(C(=O)NN(C(=O)c2cc(C)cc(C)c2)C(C)(C)C)c1C	inactive	inactive	inactive	inactive	inactive	inactive	–	–	inactive	inactive	7.69 µM (active)	inactive	–	–	–	–	–	–	–
Cc1nn(-c2cc(NS(C)(=O)=O)c(Cl)cc2Cl)c(=O)n1C(F)F	inactive	inactive	inactive	inactive	inactive	inactive	inactive	–	inactive	inactive	–	inactive	–	–	–	–	–	–	–
CCCSP(=O)(OCC)Oc1ccc(Br)cc1Cl (configuration not stated)	inactive	inactive	inactive	inactive	inactive	inactive	inactive	–	inactive	inactive	–	inactive	–	–	–	–	–	–	–
FC(F)C(F)(F)OCC(Cn1cncn1)c1ccc(Cl)cc1Cl (configuration not stated)	–	–	–	inactive	–	inactive	–	–	–	–	20.2 µM (active)	inactive	55 µM (active)	32.3 µM (active)	12.2 µM (active)	53.6 µM (active)	35.6 µM (active)	30.2 µM (active)	–
CN(C)NC(=O)CCC(=O)O	inactive	inactive	inactive	inactive	–	inactive	inactive	–	inactive	inactive	–	inactive	–	–	–	–	–	–	–
S=C1NCCN1	inactive	–	inactive	inactive	–	–	inactive	–	inactive	inactive	–	inactive	–	–	–	0.232 µM (active)	–	–	12.6 µM (active)
CCC(CC)Nc1c([N+](=O)[O-])cc(C)c(C)c1[N+](=O)[O-]	–	inactive	inactive	inactive	inactive	inactive	–	–	–	inactive	50 µM (active)	inactive	–	–	89.4 µM (active)	–	–	–	–
CCOP(=S)(OCC)Oc1cc(C)nc(C(C)C)n1	inactive	inactive	inactive	inactive	inactive	inactive	inactive	–	inactive	inactive	–	inactive	–	–	–	–	–	–	–
Cc1cc(C2CC2)nc(Nc2ccccc2)n1	inactive	inactive	inactive	inactive	inactive	inactive	inactive	–	inactive	inactive	–	inactive	–	–	–	–	–	–	–

SMILES	outcome [1]	outcome [2]	outcome [3]	outcome [4]	outcome [5]	outcome [6]	outcome [7]	AC50 (BCL2L11 (gene 10018))	outcome [8]	outcome [9]	AC50 [7]	outcome (BCL2L11 (gene 10018))	AC50 [3]	AC50 [5]	AC50 [1]	AC50 [2]	AC50 [8]	AC50 [9]	AC50 [6]
C[N+]1(C)CCCCC1	inactive	inactive	inactive	inactive	–	inactive	inactive	–	inactive	inactive	–	inactive	–	–	–	–	–	–	–
CC(=NC#N)N(C)Cc1ccc(Cl)nc1	inactive	inactive	inactive	inactive	inactive	inactive	inactive	–	inactive	inactive	–	inactive	–	–	–	–	–	–	–
CCOP(=O)(OCC)Oc1cc(C)nc(C(C)C)n1	inactive	inactive	inactive	inactive	–	inactive	inactive	–	inactive	inactive	–	inactive	–	–	–	–	–	–	–
CCOP(=S)(OCC)Oc1ccc2c(C)c(Cl)c(=O)oc2c1	inactive	inactive	–	inactive	inactive	inactive	–	–	inactive	inactive	36.6 µM (active)	inactive	50 µM (active)	–	–	–	–	–	–
COc1cc(OC)nc(Sc2cccc(Cl)c2C(=O)O)n1	inactive	inactive	inactive	inactive	inactive	inactive	inactive	–	inactive	inactive	–	inactive	–	–	–	–	–	–	–
O=C(O)c1cc(Oc2ccc(C(F)(F)F)cc2Cl)ccc1[N+](=O)[O-]	inactive	–	inactive	inactive	–	inactive	inactive	–	inactive	inactive	–	inactive	–	–	–	28.4 µM (active)	–	–	–
CCOP(=O)(NC(C)C)Oc1ccc(SC)c(C)c1 (configuration not stated)	inactive	inactive	inactive	inactive	inactive	inactive	–	–	inactive	inactive	16.5 µM (active)	inactive	–	–	–	–	–	–	–
CCOP(=S)(OCC)OC(Cl)C(Cl)(Cl)Cl (configuration not stated)	inactive	inactive	inactive	inactive	inactive	inactive	inactive	–	inactive	inactive	–	inactive	–	–	–	–	–	–	–
CCCCOC(=O)[C@@H](C)Oc1ccc(Oc2ccc(C#N)cc2F)cc1	inactive	–	inactive	inactive	–	inactive	inactive	–	inactive	inactive	–	inactive	–	–	–	39.7 µM (active)	–	–	–
COP(=O)(NC(C)=O)SC (configuration not stated)	inactive	inactive	inactive	inactive	inactive	inactive	inactive	–	inactive	inactive	–	inactive	–	–	–	–	–	–	–
CCCOc1nn(C(=O)NS(=O)(=O)c2ccccc2C(=O)OC)c(=O)n1C	inactive	inactive	inactive	inactive	inactive	inactive	inactive	–	inactive	inactive	–	inactive	–	–	–	–	–	–	–
Nc1nc(N)nc(NC2CC2)n1	inactive	inactive	inactive	inactive	inactive	inactive	inactive	–	inactive	inactive	–	inactive	–	–	–	–	–	–	–
C#CC(C)(C)NC(=O)c1cc(Cl)cc(Cl)c1	inactive	inactive	–	inactive	inactive	inactive	–	–	inactive	inactive	–	inactive	17.3 µM (active)	–	–	–	–	–	–
CN(C)[C@@H]1C(=O)C(C(N)=O)=C(O)[C@@]2(O)C(=O)C3=C(O)c4c(O)cccc4[C@@](C)(O)[C@H]3[C@H](O)[C@@H]12	inactive	inactive	inactive	inactive	inactive	inactive	inactive	–	inactive	inactive	–	inactive	–	–	–	–	–	–	–
CCNc1nc(Cl)nc(NC(C)(C)C#N)n1	inactive	inactive	inactive	inactive	inactive	inactive	inactive	–	inactive	inactive	–	inactive	–	–	–	–	–	–	–
COc1ccc(C(=CC(=O)N2CCOCC2)c2ccc(Cl)cc2)cc1OC	inactive	inactive	inactive	inactive	inactive	inactive	inactive	–	inactive	inactive	–	inactive	–	–	–	–	–	–	–
COP(=O)(OC)C(O)C(Cl)(Cl)Cl (configuration not stated)	inactive	inactive	–	inactive	inactive	inactive	inactive	–	inactive	inactive	–	inactive	0.0572 µM (active)	–	–	–	–	–	–
